TDP1 inh = qHTS Assay for Inhibitors of Tyrosyl-DNA Phosphodiesterase (TDP1). Tyrosyl-DNA phosphodiesterase 1 (Homo sapiens), Q9NUW8. 350,000 compounds, 0.28% hits. Potency, µM (series often up to 130 µM), for inactives: top-dose activity change, negative = inhibition, hits mostly inhibitors. recombinant TDP1, AlphaScreen DNA substrate cleavage; also: potency is read from the fitted curve at half-maximal effect; nearly all actives have a fitted effect of over 40% in size
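Enzyme-compound mixtures sat 15 min at room temperature, followed by a 5 min reaction with 15 nM final substrate and 10 min with AlphaScreen beads. Recombinant human Tdp1 was used at 1 nM final.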
Six1-Eya2 blk = qHTS Assay for Inhibitors of the Six1/Eya2 Interaction; 360,000 compounds, 0.56% hits; activity change, % (no concentration beside the values); AID 651725, 2012; AlphaScreen GST-Six1/His-Eya2 binding, biochemical; active compounds read low; in the data active = activity change below about -65%; inconclusive = mostly about -30% to -63%
Target sequence (O00167 whole entry, looked up): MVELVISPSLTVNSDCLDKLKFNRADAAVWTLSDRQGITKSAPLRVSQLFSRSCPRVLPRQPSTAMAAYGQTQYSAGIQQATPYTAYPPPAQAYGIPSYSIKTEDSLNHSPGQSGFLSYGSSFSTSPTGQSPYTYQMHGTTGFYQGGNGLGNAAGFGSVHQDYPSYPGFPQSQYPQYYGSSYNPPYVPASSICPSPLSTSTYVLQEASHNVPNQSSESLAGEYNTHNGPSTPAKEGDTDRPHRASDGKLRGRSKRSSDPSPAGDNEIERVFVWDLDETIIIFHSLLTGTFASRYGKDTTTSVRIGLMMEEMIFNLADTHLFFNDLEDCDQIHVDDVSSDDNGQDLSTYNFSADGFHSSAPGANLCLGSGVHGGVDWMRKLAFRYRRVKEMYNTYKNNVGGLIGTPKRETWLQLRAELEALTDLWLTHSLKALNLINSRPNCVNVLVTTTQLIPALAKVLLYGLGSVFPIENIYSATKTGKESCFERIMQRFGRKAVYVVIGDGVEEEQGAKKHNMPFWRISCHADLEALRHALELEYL
Target sequence (Q15475 whole entry, looked up): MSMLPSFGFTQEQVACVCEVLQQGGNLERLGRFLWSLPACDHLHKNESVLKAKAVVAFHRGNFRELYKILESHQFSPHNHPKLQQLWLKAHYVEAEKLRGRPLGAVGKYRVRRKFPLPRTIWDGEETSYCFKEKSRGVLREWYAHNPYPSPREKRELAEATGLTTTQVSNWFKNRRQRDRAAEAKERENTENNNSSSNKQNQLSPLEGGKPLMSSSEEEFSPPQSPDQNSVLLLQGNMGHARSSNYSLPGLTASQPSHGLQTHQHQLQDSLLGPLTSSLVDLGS
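Six1/Eya2 binding was read as AlphaScreen signal after compounds were pinned into GST-Six1 plus His-tagged Eya2 (5X stock 250/500 nM) in pH 8.0 Tris/NaCl/TCEP buffer, beads added, then incubated 1 h, 37 C, dark.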
DT40 TDP1 CPT = qHTS for Inhibitors of human tyrosyl-DNA phosphodiesterase 1 (TDP1): qHTS in cells in presence of CPT; chicken DT40 Tdp1-/-;hTDP1 cells + 20 nM CPT, ATP luminescence, 48 h; Potency, µM (highest dose often 46.2 µM), without a hit: at the top dose activity change, negative = growth inhibition, usual class: inhibitors; 420,000 compounds, 12% hits; AID 686979, 2013; also: potency is read from the fitted curve at half-maximal effect; nearly all actives have a fitted effect of over 55% in size
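Chicken DT40 Tdp1-/- cells complemented with human TDP1, 400 cells/well, exposed to compounds plus 20 nM camptothecin for at least 48 h at 37 C; viability read as ATP content by CellTiter-Glo luminescence.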
CtBP-E1A inh = qHTS Assay for Inhibitors of the CtBP/E1A Interaction. CtBP / adenovirus E1A interaction (AlphaScreen). AlphaScreen GST-E1A/His-CtBP binding, 1536-well; active compounds read low. activity change, % (no concentration beside the values). 340,000 compounds, 0.49% hits. AID 651724, 2012; in the data active = activity change below about -65%; inconclusive = mostly about -30% to -63%
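Protein mix (5X: 125 nM each GST-E1A, His-CtBP) was incubated with pinned compound 2 h at 37 deg C in dark, in 50 mM Tris pH 8.0 buffer with 300 mM NaCl. Glutathione donor and nickel acceptor beads followed; AlphaScreen signal read after 1 h.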
DT40 TDP1 no CPT = qHTS for Inhibitors of human tyrosyl-DNA phosphodiesterase 1 (TDP1): qHTS in cells in absence of CPT; 420,000 compounds, 15% hits; Potency, µM (doses to about 46.2 µM), without a hit: top-dose activity change, negative = growth inhibition, hits mostly inhibitors; DT40 Tdp1-/- hTDP1 cells, no CPT, ATP luminescence, 48 h; AID 686978, 2013; also: potency is read from the fitted curve at half-maximal effect; nearly all actives have a fitted effect of over 55% in size
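Growth of hTDP1-complemented DT40 Tdp1-knockout cells is measured by ATP luminescence after at least 48 hr compound exposure at 37 °C, with DMSO substituting for the 20 nM CPT used in the parallel screen.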
IL1B secr inh = qHTS for Inhibitors of Inflammasome Signaling: IL-1-beta AlphaLISA Primary Screen. AID 743279, 2014. activity change, % at 57.5 µM. THP-1 LPS/ATP IL-1B secretion, AlphaLISA, 16 h; active compounds read low. 360,000 compounds, 4.7% hits; in the data active = activity change below about -50%; inconclusive = mostly about -30% to -49%
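THP-1 cells pretreated 1 hr with compounds (up to 57.5 uM final), then stimulated with LPS (250 ng/mL final) plus ATP (1.25 mM final); secreted IL-1B measured by AlphaLISA after 16 hr, decreased signal indicating inhibition.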
* hit, by the source's call. A selection: hits, their analogues and other compounds. The true share with any hit is near 18%. Unless noted, calls follow the shape of the dose curve; as a rule, active = well fitted curve in the direction sought with a large enough effect; inconclusive = small, poorly fitted or top-dose-only effect, or another doubt; inactive = no such curve, though single readings can be large; an effect the other way counts as inactive or inconclusive. % is scaled to controls: 0 for no effect and ±100 for the full control effect.

Results for CNS(=O)(=O)c1ccc(N=Cc2c(C)[nH]n(-c3ccc(C)cc3C)c2=O)cc1 ?
TDP1 inh: 0.0%; Six1-Eya2 blk: -1.7; DT40 TDP1 CPT: -10.8%; CtBP-E1A inh: -1.5; DT40 TDP1 no CPT: -11.0%; IL1B secr inh: -19.1

Results for N#Cc1ccccc1NC(=O)CSc1nnc(-c2ccccc2)n1-c1ccccc1 ?
TDP1 inh: 0.0%; Six1-Eya2 blk: -10.0; DT40 TDP1 CPT: 23.1µM*; CtBP-E1A inh: -7.7; DT40 TDP1 no CPT: inconclusive; IL1B secr inh: 25.6

What do the screens show for `CN(Cc1ccccc1)CC(O)COc1ccc(CNCc2cccnc2)cc1` (configuration not stated)?
TDP1 inh: 6.0%; Six1-Eya2 blk: 6.8; DT40 TDP1 CPT: 23.1µM*; CtBP-E1A inh: -26.9; DT40 TDP1 no CPT: inconclusive; IL1B secr inh: -13.6

How did COc1ccc(S(=O)(=O)N2CC3CCCN3c3cc(C(F)(F)F)ccc32)cc1 (configuration not stated) do in these assays?
TDP1 inh: 4.8%; Six1-Eya2 blk: -14.7; DT40 TDP1 CPT: 20.6µM*; CtBP-E1A inh: -8.3; DT40 TDP1 no CPT: inconclusive; IL1B secr inh: -10.5

Results for CCCSCCCNC(=O)C1CCN(c2nn3cc(-c4ccc(F)cc4)nc3s2)CC1 ?
TDP1 inh: 2.5%; DT40 TDP1 CPT: 5.17µM*; DT40 TDP1 no CPT: inconclusive

How did COc1cc(NC(=O)CCC(=O)OCCCC(F)(F)C(F)(F)F)nc(OC)n1 do in these assays?
TDP1 inh: -2.5%; Six1-Eya2 blk: 5.4; DT40 TDP1 CPT: -4.7%; CtBP-E1A inh: 4.7; DT40 TDP1 no CPT: -16.2%; IL1B secr inh: 38.0

How did CCn1cc(CN2CCCC(C(=O)c3ccc(-c4ccccc4)cc3)C2)cn1 (configuration not stated) do in these assays?
TDP1 inh: 2.8%; Six1-Eya2 blk: -13.1; DT40 TDP1 CPT: inconclusive; CtBP-E1A inh: -8.0; DT40 TDP1 no CPT: 25.9µM*; IL1B secr inh: -90.3*

Results for O=C(COC(=O)Cc1ccccc1F)Nc1ccc2[nH]c(=O)[nH]c2c1 ?
Six1-Eya2 blk: -23.7; DT40 TDP1 CPT: -4.8%; CtBP-E1A inh: -2.0; DT40 TDP1 no CPT: -2.6%; IL1B secr inh: 13.7

What do the screens show for `COc1ccc(NS(=O)(=O)c2ccc(N3CCOCC3)c(NC(=O)c3ccc(F)cc3)c2)cc1`?
TDP1 inh: 2.3%; Six1-Eya2 blk: -2.4; DT40 TDP1 CPT: 8.2µM*; CtBP-E1A inh: 6.4; DT40 TDP1 no CPT: 13µM*; IL1B secr inh: -12.5

What do the screens show for `COc1cc(-c2[nH]ncc2CN2CCc3sccc3C2)cc(OC)c1OC`?
TDP1 inh: 2.4%; Six1-Eya2 blk: 1.0; DT40 TDP1 CPT: 14.6µM*; CtBP-E1A inh: 2.2; DT40 TDP1 no CPT: 10.3µM*; IL1B secr inh: 42.3

What do the screens show for `COc1ccc(CCNC(=O)CSc2nc(C)cs2)cc1`?
TDP1 inh: -4.2%; Six1-Eya2 blk: 6.2; DT40 TDP1 CPT: -16.8%; CtBP-E1A inh: 1.6; DT40 TDP1 no CPT: inconclusive; IL1B secr inh: 0.0

How did FC(F)Sc1ccc(NC(=S)NC2CCCC2)cc1 do in these assays?
TDP1 inh: 0.5%; Six1-Eya2 blk: 6.5; DT40 TDP1 CPT: inconclusive; CtBP-E1A inh: 4.3; DT40 TDP1 no CPT: 16.4µM*; IL1B secr inh: -3.0

Results for C=CCn1c(-c2ccccc2)nc2nc3ccccc3nc21 ?
TDP1 inh: -6.3%; Six1-Eya2 blk: -4.7; DT40 TDP1 CPT: 18.4µM*; CtBP-E1A inh: 5.2; DT40 TDP1 no CPT: 18.4µM*; IL1B secr inh: -7.2

Results for CCc1ccc(NS(=O)(=O)c2ccc3[nH]c4c(c3c2)CCCCCC4)cc1 ?
TDP1 inh: 6.6%; DT40 TDP1 CPT: inconclusive; DT40 TDP1 no CPT: inconclusive

What do the screens show for `CCC(=O)Nc1ccc(S(=O)(=O)N2CCc3ccccc32)cc1`?
TDP1 inh: 4.9%; Six1-Eya2 blk: -0.6; DT40 TDP1 CPT: inconclusive; CtBP-E1A inh: -3.8; DT40 TDP1 no CPT: -27.1%; IL1B secr inh: 32.9

How did N=C1/C(=C\c2ccc(OC(=O)c3ccc(F)cc3)cc2)C(=O)N=C2SC(N3CCOCC3)=NN12 do in these assays?
TDP1 inh: 56.2µM*; Six1-Eya2 blk: inconclusive; DT40 TDP1 CPT: -7.8%; DT40 TDP1 no CPT: -19.9%; IL1B secr inh: -5.6

Results for O=C(NNC(=O)c1ccccc1F)c1cccc(Cl)c1 ?
TDP1 inh: 1.0%; Six1-Eya2 blk: 4.8; DT40 TDP1 CPT: -5.9%; CtBP-E1A inh: 5.4; DT40 TDP1 no CPT: -3.7%; IL1B secr inh: 0.0

Results for CC1=NOC(=O)/C1=C\c1ccc2c(c1)OCO2 ?
TDP1 inh: -6.5%; Six1-Eya2 blk: 2.2; DT40 TDP1 CPT: inconclusive; CtBP-E1A inh: 3.1; DT40 TDP1 no CPT: 14.6µM*; IL1B secr inh: -96.5*

How did O=C(COc1ccccc1)NC(=S)Nc1ccc(Br)cn1 do in these assays?
TDP1 inh: -6.3%; Six1-Eya2 blk: 2.0; DT40 TDP1 CPT: -1.0%; CtBP-E1A inh: -12.5; DT40 TDP1 no CPT: -1.8%; IL1B secr inh: 8.7

What do the screens show for `O=Cc1ccc([B-](F)(F)F)s1`?
Six1-Eya2 blk: 5.2; DT40 TDP1 CPT: 10.9%; CtBP-E1A inh: 1.4; DT40 TDP1 no CPT: 0.7%; IL1B secr inh: 5.9

What do the screens show for `CCc1ccccc1NC(=O)c1cc(S(=O)(=O)N2CCc3ccccc32)ccc1F`?
TDP1 inh: 5.2%; DT40 TDP1 CPT: 16.4µM*; DT40 TDP1 no CPT: 10.3µM*

How did Cc1cccc(NC(=O)Nc2cnccn2)c1 do in these assays?
TDP1 inh: -1.8%; Six1-Eya2 blk: 3.6; DT40 TDP1 CPT: 1.0%; DT40 TDP1 no CPT: 1.7%; IL1B secr inh: 11.4

What do the screens show for `COc1ccc(-c2n[nH]c(=S)n2-c2ccc3c(c2)OCCO3)cc1`?
TDP1 inh: 8.0%; Six1-Eya2 blk: -4.8; DT40 TDP1 CPT: inconclusive; DT40 TDP1 no CPT: inconclusive; IL1B secr inh: 17.2

What do the screens show for `C/C(=C\C(=S)Nc1ccccc1)Nc1cccc2ccccc12`?
TDP1 inh: 11.5%; Six1-Eya2 blk: -17.4; DT40 TDP1 CPT: inconclusive; CtBP-E1A inh: -8.9; DT40 TDP1 no CPT: 23.1µM*; IL1B secr inh: -7.1

High-throughput results from PubChem.
